In PubChem BioAssay (NCATS):
Inconclusive results are not listed. The source made the active and inactive calls. The call rests on the fitted dose curve; in most records, active means well fitted cell-killing curve with a large enough effect; inconclusive means small, poorly fitted or top-dose-only effect; inactive means flat fitted curve, though single readings scatter.

Assays:
[1] = Cell Viability - LYMP2-011 (AID 969); further: nearly all actives have a fitted effect of over 60% in size
How it was run: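 Cells seeded at 2500 per well rest 5 hr before compound addition, then incubate 24 hr at 37 C. CellTiter-Glo reagent is added for 30 min at room temperature before luminescence detection.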

[2] = Cell Viability - LYMP2-013 (AID 970); further: series mostly up to about 92 µM; nearly all actives have a fitted effect of over 55% in size
How it was run: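 In complete culture medium, human lymphoblastoid cells were dosed for 24 hr at 37 C, with tetraoctylammonium bromide (6.4pM to 92 uM) as positive control. Viability reflects luciferase-based ATP signal; AC50 derived from concentration-response curves.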

[3] = Cell Viability - LYMP2-015 (AID 971); further: nearly all actives have a fitted effect of over 55% in size
How it was run: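 AC50 values reflect Hill-model fits of ATP-based luminescence (CellTiter-Glo) from a human lymphoblastoid line, 2500 cells/well, treated 24 hr at 37 C.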

[4] = Cell Viability - LYMP2-017 (AID 972); further: series mostly up to about 92 µM; nearly all actives have a fitted effect of over 55% in size
How it was run: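 In this qHTS format, lymphoblastoid cells in complete medium receive test compound for a day at 37 C before ATP content is quantified by luciferase luminescence. Reported AC50 figures come from standard Hill-equation curve fitting.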

[5] = Cell Viability - LYMP2-019 (AID 973); further: nearly all actives have a fitted effect of over 55% in size
How it was run: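 AC50 values come from Hill-equation modelling of qHTS concentration-response curves, where viability is measured as luciferase-based ATP luminescence in the lymphoblastoid line after 24 hr compound exposure in complete culture medium.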

[6] = Cell Viability - LYMP2-021 (AID 974)
How it was run: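 In qHTS format, compounds are tested against 2500 lymphoblastoid cells per well for 24 h; viable cell number is inferred from ATP-driven luciferase light, and Hill-equation fitting yields AC50 values.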

[7] = Cell Viability - LYMP2-023 (AID 975)
How it was run: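 In this qHTS, ATP-based luciferase luminescence (CellTiter-Glo) is quantified in human lymphoblastoid cells after 24 hr compound treatment at 37 C; tetraoctylammonium bromide serves as positive control. Concentration-response curves are Hill-fitted to give AC50.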

[8] = Cell Viability - LYMP2-025 (AID 976); further: series mostly up to about 92 µM
How it was run: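 Luminescent ATP readout after 24 hr treatment of a human lymphoblastoid line (LYMP2-025, 2500 cells/well, 37 C). Reagent developed 30 min at room temperature; AC50 fitted with the Hill equation.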

[9] = Cell Viability - LYMP2-002 (AID 977); further: series mostly up to about 92 µM
How it was run: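 Human lymphoblastoid cells, 2500/well, complete medium; 5 h 37 C settle; compound 24 h 37 C; CellTiter-Glo, 30 min RT; luminescence. Decrease in ATP = cytotoxicity; AC50 via Hill equation.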

[10] = Cell Viability - LYMP2-006 (AID 978); further: series mostly up to about 92 µM; nearly all actives have a fitted effect of over 60% in size
How it was run: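 Potency values are Hill-fit AC50s for decreases in intracellular ATP (CellTiter-Glo luminescence). LYMP2-006 lymphoblastoid cells, 2500 per well, were exposed to compound in complete culture medium for 24 hr at 37 C.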

[11] = Cell Viability - LYMP2-007 (AID 979);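 further: cells exposed to compound for 24 h before reading; nearly all actives have a fitted effect of over 60% in size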
How it was run: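 Measured via luciferase-based ATP quantitation: lymphoblastoid cells, 24 hr compound exposure at 37 C, AC50 from Hill fits.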

[12] = Cell Viability - LYMP2-008 (AID 980); further: nearly all actives have a fitted effect of over 60% in size
How it was run: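 Measured: ATP-dependent luminescence, proportional to viable cell number, in human lymphoblastoid cells treated 24 hr with compound in complete culture medium. Values are AC50s from Hill-equation modelling of qHTS titrations.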

[13] = Cell Viability - LYMP2-010 (AID 981); further: nearly all actives have a fitted effect of over 55% in size
How it was run: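 This 24 hr viability screen uses LYMP2-010 lymphoblastoid cells, quantifies ATP via luciferase luminescence, and derives AC50 from Hill fits of qHTS concentration-response data.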

[14] = Cell Viability - LYMP2-012 (AID 982)
[15] = Cell Viability - LYMP2-014 (AID 983); further: series mostly up to about 92 µM; nearly all actives have a fitted effect of over 50% in size
How it was run: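 Quantitative HTS in lymphoblastoid cells: 24 hr compound exposure, then CellTiter-Glo ATP luminescence. Positive control was tetraoctylammonium bromide, 6.4pM to 92 uM.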

[16] = Cell Viability - LYMP2-016 (AID 984); further: nearly all actives have a fitted effect of over 55% in size
How it was run: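 Cytotoxicity was scored by luminescent ATP content (CellTiter-Glo) after 24 h compound exposure at 37 C of a human lymphoblastoid line at 2500 cells/well. Concentration-response data were fitted to the Hill equation for AC50.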

[17] = Cell Viability - LYMP2-018 (AID 985); further: nearly all actives have a fitted effect of over 50% in size
How it was run: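 In this qHTS viability assay, cells are treated for 24 hr and cellular ATP is quantified by luciferase-based luminescence, with tetraoctylammonium bromide as positive control.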

[18] = Cell Viability - LYMP2-020 (AID 986)
How it was run: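 Cells at 2500 per well receive a 24 hr compound exposure at 37 C. Viability is measured as ATP-dependent luciferase luminescence, with AC50 modeled from qHTS concentration-response curves.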

[19] = Cell Viability - LYMP2-022 (AID 987); further: nearly all actives have a fitted effect of over 55% in size
How it was run: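 In this qHTS cytotoxicity screen, compound titrations were incubated 24 hr at 37 C with human lymphoblastoid cells in complete medium. Luciferase-based ATP luminescence provided the viability signal.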

[20] = Cell Viability - LYMP2-024 (AID 988); further: nearly all actives have a fitted effect of over 60% in size
How it was run: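 Cells at 2500 per well received compound for 24 hr after a 5 hr settling period. Viability was scored by CellTiter-Glo luminescence, with AC50 from Hill fits.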

Measured: outcome

Cc1occc(=O)c1O
inactive: [1] | [2] | [3] | [4] | [5] | [6] | [7] | [8] | [9] | [10] | [11] | [12] | [13] | [14] | [15] | [16] | [17] | [18] | [19] | [20]

CC1=CC(=O)CC(C)(C)C1(O)/C=C/C(C)=C\C(=O)O (stereo not given)
inactive: [1] | [2] | [3] | [4] | [5] | [6] | [7] | [8] | [9] | [10] | [11] | [12] | [13] | [14] | [15] | [16] | [17] | [18] | [19] | [20]
